# The source made the active and inactive calls. Unless noted, the rule behind the calls is not given here.
# Assays:
# [1] = test system: Wnt5a (protein binding on small-molecule microarray); assay: Wnt5a binders on small-molecule microarray, primary screen, biophysical, 635/667 nm fluorescence (AID 1142); details: 635 nm fluorescence, higher = more signal;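 note: fluorescence read at 667 nm with signal to noise per printed feature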
# [2] = cell viability in Huh7 cells, primary screen, cytotoxicity control for HCV replication inhibitor project, CellTiter-Glo luminescence, basal, 48 h (AID 1143); details: Huh7 HCV replicon, higher = more signal, called active from +8 up or from −8 down;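 note: Huh7 hepatoma cells carrying a hepatitis C replication reporter with no stimulus; test concentration not given here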
# [3] = P. aeruginosa biofilm formation inhibitors, primary screen, PAO1 strain, BacTiter-Glo luminescence, LB-PBS (AID 1144); details: 12 h, higher = more signal
# [4] = CREB reporter modulators without forskolin, primary screen, cell-based, PC12, CRE-LacZ reporter, unstimulated (AID 1145); details: no forskolin, luminescence, 4.5 h, higher = more signal, called active from +8 up or from −8 down
# [5] = CREB reporter modulators under forskolin, primary screen, cell-based, PC12, CRE-LacZ reporter, forskolin-stimulated (AID 1146); details: luminescence, 4.5 h, higher = more signal, called active from +8 up or from −8 down;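 note: PC12 cells with 6xCRE LacZ reporter stimulated by forskolin 10 µM; beta-galactosidase reporter signal reflecting CREB driven transcription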
# [6] = molecular target: Streptavidin (Streptomyces avidinii) (UniProt P22629); assay: streptavidin binders on small-molecule microarray, primary screen, artefact control for SMM compound annotation, biophysical, 635/667 nm fluorescence (AID 1147); details: streptavidin binding, higher = more signal;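 note: signal reflects streptavidin binding to arrayed compounds as a control protein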
# Streptavidin (Streptomyces avidinii), sequence (P22629 whole entry, looked up): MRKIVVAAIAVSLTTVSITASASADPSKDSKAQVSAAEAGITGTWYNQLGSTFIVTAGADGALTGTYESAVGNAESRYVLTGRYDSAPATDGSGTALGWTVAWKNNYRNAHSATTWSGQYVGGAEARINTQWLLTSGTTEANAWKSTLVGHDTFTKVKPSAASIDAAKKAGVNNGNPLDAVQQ
# [7] = small-molecule binders of probe aInhba, primary screen, biochemical, small-molecule microarray, 635/667 nm fluorescence (AID 1148); details: higher = more signal;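 note: score merges 667nm spot fluorescence with signal-to-noise for antibody binding to printed compounds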
# Torsin-1A (Homo sapiens) [8] = molecular target: Torsin-1A (Homo sapiens) (UniProt O14656); assay: torsin A binders from cell lysate, primary screen, small-molecule microarray, wild-type, 635/667 nm (AID 1149); details: COS7 hTOR1A-WT lysate, 635 nm fluorescence, higher = more signal
# Torsin-1A (Homo sapiens), sequence (O14656 whole entry, looked up): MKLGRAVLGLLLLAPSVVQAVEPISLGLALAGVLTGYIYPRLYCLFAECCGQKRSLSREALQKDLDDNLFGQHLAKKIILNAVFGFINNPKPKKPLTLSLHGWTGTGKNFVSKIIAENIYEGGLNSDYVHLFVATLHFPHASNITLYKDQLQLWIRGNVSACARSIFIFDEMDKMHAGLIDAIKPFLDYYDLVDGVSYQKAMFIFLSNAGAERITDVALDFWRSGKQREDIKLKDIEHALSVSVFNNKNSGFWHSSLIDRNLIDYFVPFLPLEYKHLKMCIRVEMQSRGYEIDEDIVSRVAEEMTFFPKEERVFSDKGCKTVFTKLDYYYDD
# Torsin-1A (Homo sapiens) [9] = molecular target: Torsin-1A (Homo sapiens) (UniProt O14656); assay: small-molecule binders of mutant TOR1A in lysate, primary screen, cell lysate, small-molecule microarray, COS7 lysate, 635/667 nm fluorescence (AID 1150); details: COS7 hTOR1A mutant lysate, 635 nm fluorescence, higher = more signal;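 note: score pools 667 nm emission and signal to noise measuring lysate protein binding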
# [10] = test system: Sonic hedgehog protein (Shh); assay: small-molecule binders of Shh protein, primary screen, biochemical, small-molecule microarray, 635/667 nm fluorescence (AID 1151); details: small-molecule microarray binding, 635 nm fluorescence; higher = more signal;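 note: Shh protein binding to compounds spotted on small-molecule microarray slides; score combines spot fluorescence intensity with signal-to-noise across triplicate slides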
# [11] = E. coli DRC41 culture turbidity changes, primary screen, E. coli filamentation inducer project, strain DRC41, OD650, 48 h (AID 1152);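 note: E. coli MC1000 strain DRC41 lacking acrAB efflux pump and sulA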; details: E. coli DRC41 (acrAB sulA), higher = more signal, called active from +8 up or from −8 down
# [12] = small-molecule binders of probe aLefty1, primary screen, biochemical, small-molecule microarray, 635/667 nm fluorescence (AID 1153); details: higher = more signal;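 note: score merges spot fluorescence with signal-to-noise ratio from the scanned slide images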
# [13] = PSAC antagonists in infected red cells, primary screen, cell-based, P. falciparum Indochina, OD700, 1 h (AID 1154); details: P. falciparum Indochina infected RBC osmotic lysis, higher = more signal, called active from +8 up or from −8 down
# [14] = PSAC antagonists in infected red cells, primary screen, cell-based, P. falciparum Indochina, OD700, 2 h (AID 1155);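 note: lysis reports solute entry through the parasite surface anion channel PSAC; channel blockers reduce lysis of infected cells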; details: P. falciparum Indochina infected erythrocytes, osmotic lysis OD700; higher = more signal, called active from +8 up or from −8 down
# [15] = osmotic lysis modulators in infected erythrocytes, primary screen, PSAC antagonist project, cell-based, P. falciparum Indochina, OD700, 3 h (AID 1156); details: higher = more signal, called active from +8 up or from −8 down
# [16] = PSAC antagonists in infected red cells, primary screen, cell-based, P. falciparum Indochina, OD700, 18 h (AID 1157); details: P. falciparum Indochina infected erythrocytes, osmotic lysis OD700, 18 h; higher = more signal, called active from +8 up or from −8 down
# [17] = modulators of S6 phosphorylation in cells, primary screen, cell-based, A549, cytoblot, luminescence, serum-stimulated (AID 1158); details: A549 phospho-S6 cytoblot, 5 h, higher = more signal;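 note: serum-stimulated A549 lung adenocarcinoma cells; signal is phosphorylated S6 detected by cytoblot immunostaining with HRP secondary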
# [18] = molecular target: NADPH oxidase 2 (Homo sapiens) (UniProt P04839); assay: NOX2-dependent H2O2 signal modulators, primary screen, NOX inhibitor project, cell-based, HEK293-NOX2, PMA-stimulated, Amplex Red fluorescence (AID 1159); details: 45 min, higher = more signal, called active from +8 up or from −8 down; note: test concentration not given here
# NADPH oxidase 2 (Homo sapiens), sequence (P04839 whole entry, looked up): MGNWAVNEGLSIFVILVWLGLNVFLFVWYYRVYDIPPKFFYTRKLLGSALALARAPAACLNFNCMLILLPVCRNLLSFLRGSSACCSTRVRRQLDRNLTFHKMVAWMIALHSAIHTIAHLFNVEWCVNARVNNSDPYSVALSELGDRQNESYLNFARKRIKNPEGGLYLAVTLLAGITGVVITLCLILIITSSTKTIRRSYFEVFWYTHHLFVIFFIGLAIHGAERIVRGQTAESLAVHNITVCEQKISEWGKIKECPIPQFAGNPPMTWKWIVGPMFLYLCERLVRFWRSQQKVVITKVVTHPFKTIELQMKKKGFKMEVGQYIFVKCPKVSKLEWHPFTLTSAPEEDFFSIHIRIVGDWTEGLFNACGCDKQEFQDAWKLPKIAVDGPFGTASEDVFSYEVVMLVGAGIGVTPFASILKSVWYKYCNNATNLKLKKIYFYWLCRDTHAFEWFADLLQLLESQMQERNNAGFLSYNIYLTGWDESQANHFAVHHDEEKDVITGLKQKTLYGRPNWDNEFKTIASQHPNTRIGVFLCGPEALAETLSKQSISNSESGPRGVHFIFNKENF
# [19] = molecular target: NADPH oxidase 4 (Homo sapiens) (UniProt Q9NPH5); assay: NOX4-dependent H2O2 signal modulators, primary screen, NOX inhibitor project, cell-based, HEK293-NOX4, tetracycline-induced, Amplex Red fluorescence (AID 1160); details: 45 min, higher = more signal, called active from +8 up or from −8 down
# NADPH oxidase 4 (Homo sapiens), sequence (Q9NPH5 whole entry, looked up): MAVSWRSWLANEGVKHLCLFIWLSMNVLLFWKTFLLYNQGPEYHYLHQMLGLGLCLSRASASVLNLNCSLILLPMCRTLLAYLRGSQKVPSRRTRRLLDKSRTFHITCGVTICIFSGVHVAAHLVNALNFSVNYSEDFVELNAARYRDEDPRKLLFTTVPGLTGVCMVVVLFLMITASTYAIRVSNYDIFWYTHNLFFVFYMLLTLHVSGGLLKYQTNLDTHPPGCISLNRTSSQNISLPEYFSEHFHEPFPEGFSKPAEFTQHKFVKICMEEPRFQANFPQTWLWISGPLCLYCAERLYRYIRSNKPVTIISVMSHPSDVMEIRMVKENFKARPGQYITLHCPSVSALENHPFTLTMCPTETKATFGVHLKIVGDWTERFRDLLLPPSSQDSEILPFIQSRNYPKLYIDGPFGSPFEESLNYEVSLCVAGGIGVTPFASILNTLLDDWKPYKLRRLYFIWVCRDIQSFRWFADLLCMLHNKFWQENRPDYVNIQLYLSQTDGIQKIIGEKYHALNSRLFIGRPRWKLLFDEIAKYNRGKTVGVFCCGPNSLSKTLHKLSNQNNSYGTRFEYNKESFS
# [20] = molecular target: NADPH oxidase 5 (Homo sapiens) (UniProt Q96PH1); assay: NOX5-dependent H2O2 signal modulators, primary screen, NOX inhibitor project, cell-based, HEK293-NOX5, Amplex Red fluorescence (AID 1161); details: HEK293-NOX5, ionomycin, 45 min, higher = more signal
# NADPH oxidase 5 (Homo sapiens), sequence (Q96PH1 whole entry, looked up): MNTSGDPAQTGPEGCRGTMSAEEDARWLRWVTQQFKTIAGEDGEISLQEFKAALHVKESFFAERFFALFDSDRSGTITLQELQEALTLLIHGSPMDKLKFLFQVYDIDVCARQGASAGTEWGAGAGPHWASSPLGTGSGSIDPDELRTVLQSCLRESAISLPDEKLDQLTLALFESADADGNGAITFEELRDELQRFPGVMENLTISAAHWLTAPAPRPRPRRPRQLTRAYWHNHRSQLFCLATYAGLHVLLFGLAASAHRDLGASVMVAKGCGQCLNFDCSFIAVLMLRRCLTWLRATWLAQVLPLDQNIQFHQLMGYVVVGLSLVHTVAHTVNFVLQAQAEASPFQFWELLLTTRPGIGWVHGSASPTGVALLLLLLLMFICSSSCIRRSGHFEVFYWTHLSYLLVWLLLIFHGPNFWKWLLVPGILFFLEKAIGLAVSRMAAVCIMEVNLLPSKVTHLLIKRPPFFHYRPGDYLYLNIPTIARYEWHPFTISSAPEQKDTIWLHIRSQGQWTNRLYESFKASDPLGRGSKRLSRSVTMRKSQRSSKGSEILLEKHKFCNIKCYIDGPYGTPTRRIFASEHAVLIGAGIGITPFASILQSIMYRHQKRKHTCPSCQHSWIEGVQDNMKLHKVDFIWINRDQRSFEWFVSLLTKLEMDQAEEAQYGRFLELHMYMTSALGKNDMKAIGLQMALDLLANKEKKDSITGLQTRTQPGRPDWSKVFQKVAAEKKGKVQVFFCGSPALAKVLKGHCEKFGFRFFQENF
Compound,composite z-score [1],z-score [2],z-score [3],z-score [4],z-score [5],composite z-score [6],composite z-score [7],composite z-score (Torsin-1A (Homo sapiens) [8]),composite z-score (Torsin-1A (Homo sapiens) [9]),composite z-score [10],z-score [11],composite z-score [12],z-score [13],z-score [14],z-score [15],z-score [16],z-score [17],z-score [18],z-score [19],z-score [20]
O=C1O[C@H](c2ccccc2)[C@H](c2ccccc2)N2[C@H]1[C@@H](C(=O)Nc1nc3ccccc3s1)[C@]1(C(=O)Nc3ccc(C#CC4=CCCCC4)cc31)[C@H]2c1ccc(O)cc1,0.357,-4.09 (inactive),-0.922 (inactive),-0.671 (inactive),0.0225 (inactive),1.24,-0.103,-0.253,0.335,1,2.68 (inactive),0.122,-0.559 (inactive),-0.0042 (inactive),-0.715 (inactive),0.193 (inactive),1.26,0.878 (inactive),0.214 (inactive),0.191
COc1cc2c(cc1O)C(c1ccc(CN3CCCC3)cc1)N(C)CC2 (stereo not given),-0.0821,-0.383 (inactive),0.374 (inactive),-0.231 (inactive),-0.0347 (inactive),-0.317,-0.237,-0.508,0.081,-0.0838,0.309 (inactive),-0.446,0.0334 (inactive),-0.0719 (inactive),0.247 (inactive),0.0339 (inactive),-0.364,-1.63 (inactive),-1.46 (inactive),-1.22
CCCCCN1CC=CC23O[C@@H]4C=CCOC(=O)[C@@H]4[C@H]2C(=O)N(CCO)[C@@H]3C1=O (stereo not given in full),-0.395,-0.143 (inactive),1.13 (inactive),-0.0818 (inactive),-0.585 (inactive),-0.958,-0.205,1.17,1.78,-0.456,-0.23 (inactive),-0.25,0.0674 (inactive),0.31 (inactive),0.266 (inactive),0.161 (inactive),-0.53,1.52 (inactive),0.713 (inactive),1.23
COc1cc(CO)cc(I)c1O[C@H]1C=C(C(=O)NCCO)C[C@@H](NCC2CCCCC2)[C@@H]1O,-0.042,-0.731 (inactive),-0.893 (inactive),-0.0534 (inactive),-0.269 (inactive),0.0581,0.0422,-0.549,-0.262,-0.397,2.19 (inactive),-0.313,1.35 (inactive),0.94 (inactive),0.996 (inactive),0.183 (inactive),1.06,0.132 (inactive),0.97 (inactive),1.04
CCCC=C(CCC)[C@@H](NS(=O)(=O)c1cccc2cccnc12)c1ccc(-c2ccccc2)cc1,0.702,-1.52 (inactive),0.923 (inactive),-0.379 (inactive),0.415 (inactive),1.42,0.475,0.274,0.371,0.632,-1.37 (inactive),0.396,0.012 (inactive),0.451 (inactive),1.24 (inactive),0.913 (inactive),0.389,-0.876 (inactive),1.59 (inactive),2.39
CCOC(=O)C1=C[C@@H](C(C)(C)C)N(S(=O)(=O)c2ccc(C)cc2)[C@H]1c1cccc(Cl)c1,0.37,-4.84 (inactive),1.52 (inactive),0.0798 (inactive),-0.651 (inactive),1.37,0.18,0.224,0.695,0.163,-1.11 (inactive),0.522,1.26 (inactive),1.03 (inactive),0.223 (inactive),0.39 (inactive),-0.98,-0.789 (inactive),-0.842 (inactive),0.196
NC(=O)N1C(=O)C2C(C1=O)C1C=C(CCCO)C2C(C2CC2)N1Cc1cccc(OC(F)(F)F)c1 (stereo not given),-0.352,-0.458 (inactive),1.35 (inactive),0.522 (inactive),1.62 (inactive),-0.439,-0.182,1.51,1.59,0.393,-0.778 (inactive),-0.195,1.03 (inactive),0.275 (inactive),-0.351 (inactive),0.161 (inactive),-0.898,0.699 (inactive),-0.685 (inactive),-0.738
COc1cc(NN2C(C(O)C3CCCCC3)C=CC3C(=O)N(c4ccccc4)C(=O)C32)cc(OC)c1OC (stereo not given),0.316,-2.88 (inactive),-0.408 (inactive),0.436 (inactive),-0.0678 (inactive),0.775,0.121,-0.224,0.335,-0.686,-1.02 (inactive),-0.441,1.73 (inactive),-0.35 (inactive),1.36 (inactive),-1.16 (inactive),1.37,-3.07 (inactive),-5.15 (inactive),-5.24
COC(=O)C1N=C(c2ccc(OCCCO)cc2)N(c2ccccc2)O1 (stereo not given),0.924,0.255 (inactive),-0.787 (inactive),0.353 (inactive),0.0512 (inactive),0.562,0.308,0.654,0.328,0.664,0.336 (inactive),0.103,24.9 (active),7.38 (inactive),1.02 (inactive),1.04 (inactive),0.417,0.943 (inactive),0.392 (inactive),-0.0493

# Reference: PubChem BioAssay
